# In PubChem BioAssay (NCI):
# The panel holds about 79,000 compounds, 15% with a hit somewhere; the sample as a whole holds those more often. A number with no mark means an inactive call. Activity calls are given as the source filed them. Cut-off read from the data, not from the text of the source: active = growth inhibition above about 70%; inactive = the rest.
# Legend:
# [1] = NCI Yeast Anticancer Drug Screen. Data for the rad52 strain (AID 147);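 note: 0% = growth of vehicle-treated control cultures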; details: S. cerevisiae rad52 mutant growth inhibition, stronger effect = higher value
# How it was run: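 Measured: yeast growth inhibition. System: strain with a defined DNA damage repair alteration. Reference: vehicle-treated control cultures.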
# [2] = NCI Yeast Anticancer Drug Screen. Data for the wt1 strain (AID 149);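 note: 0% = growth of vehicle-treated wt1 cultures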; details: S. cerevisiae wt1 strain (SPY 50644) growth inhibition, stronger effect = higher value
# How it was run: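 Measured: growth of wt1 yeast under compound versus vehicle treatment, reported as inhibition.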
# [3] = NCI Yeast Anticancer Drug Screen. Data for the rad50EPP+ strain (AID 151);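 note: 0% = growth of vehicle-treated control cultures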; details: S. cerevisiae rad50 mutant strain, stronger effect = higher value
# How it was run: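 One strain with a rad50 alteration (rad50EPP+) was compound-treated, its growth then compared to that of vehicle controls.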
# [4] = NCI Yeast Anticancer Drug Screen. Data for the mgt1 strain (AID 153); details: S. cerevisiae mgt1 mutant growth inhibition, stronger effect = higher value
# How it was run: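 After exposure of the mgt1 yeast mutant to compound, growth was measured and reported as inhibition compared with vehicle controls.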
# [5] = NCI Yeast Anticancer Drug Screen. Data for the rad50 strain (AID 155);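 note: 0% = growth of vehicle-only cultures of the same strain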; details: S. cerevisiae rad50 strain growth inhibition, stronger effect = higher value
# How it was run: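 Growth of the mutant yeast was measured after compound exposure and referenced to vehicle-treated cultures.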
# [6] = NCI Yeast Anticancer Drug Screen. Data for the mec2-1 strain (AID 157); details: S. cerevisiae mec2-1 strain, stronger effect = higher value
# How it was run: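 Test agents were screened against the mec2-1 yeast strain, with defined DNA repair or cell cycle alteration. Growth was scored as inhibition against vehicle-only controls.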
# [7] = NCI Yeast Anticancer Drug Screen. Data for the rad14 strain (AID 159);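 note: 0% = growth of vehicle-treated control cultures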; details: S. cerevisiae rad14 strain growth inhibition, stronger effect = higher value
# How it was run: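 Here, inhibition of yeast growth was measured after compound exposure, using a strain with a genetic defect in DNA damage repair and vehicle-treated cultures as the reference.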
# [8] = NCI Yeast Anticancer Drug Screen. Data for the sgs1 mgt1 strain (AID 161);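 note: 0% = growth of cultures given vehicle only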; details: S. cerevisiae sgs1 mgt1 strain, stronger effect = higher value
# How it was run: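 Mutant yeast exposed to compound; growth scored against vehicle-only wells.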
# [9] = NCI Yeast Anticancer Drug Screen. Data for the CLN2oe strain (AID 163);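 note: 0% = growth of vehicle-only control cultures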; details: S. cerevisiae CLN2oe strain, stronger effect = higher value
# How it was run: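 Here, growth inhibition in a cell-cycle-altered yeast strain after compound exposure was quantified against vehicle control growth.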
# [10] = NCI Yeast Anticancer Drug Screen. Data for the cln2 rad14 strain (AID 165);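 note: 0% = growth equal to vehicle treated cultures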; details: S. cerevisiae cln2 rad14 strain, stronger effect = higher value
# How it was run: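 Growth of compound-exposed yeast (cln2 rad14 genotype) measured and expressed as inhibition relative to vehicle.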
# [11] = NCI Yeast Anticancer Drug Screen. Data for the bub3 strain (AID 167); details: S. cerevisiae bub3 mutant strain, stronger effect = higher value
# How it was run: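 Whole-cell yeast assay. The mutant strain was incubated with compounds, and growth inhibition was determined by comparison with vehicle-treated cells.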
# [12] = NCI Yeast Anticancer Drug Screen. Data for the wt2 strain (AID 169);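 note: 0% = growth of vehicle-treated yeast cultures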; details: S. cerevisiae wt2 strain growth inhibition, stronger effect = higher value
# How it was run: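 Genetically defined yeast strains from a DNA-repair/cell-cycle panel were used. Compound-exposed yeast growth was measured, and the inhibition was calculated relative to vehicle treatment.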
# [13] = NCI Yeast Anticancer Drug Screen. Data for the mlh1 strain (AID 171);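 note: 0% = growth of vehicle-treated control cultures of the same strain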; details: S. cerevisiae mlh1 strain growth inhibition, stronger effect = higher value
# How it was run: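 Here the genetically defined yeast mutant is grown with each compound, and the extent to which its growth falls below that of vehicle-exposed cells is reported.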
# [14] = NCI Yeast Anticancer Drug Screen. Data for the sgs1 strain (AID 173);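 note: 0% = growth of vehicle-only control cultures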; details: S. cerevisiae sgs1 mutant, stronger effect = higher value
# How it was run: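 Relative growth inhibition, referenced to vehicle, was determined in a yeast strain with a defined alteration affecting DNA damage repair or cell cycle control after compound exposure.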
# [15] = NCI Yeast Anticancer Drug Screen. Data for the mlh1 rad18 strain (AID 175); details: S. cerevisiae mlh1 rad18 strain growth inhibition, stronger effect = higher value
# How it was run: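 In this whole-cell yeast screen, a strain with altered DNA damage repair is challenged with compound, and its growth is measured against matched vehicle-treated controls.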
# [16] = NCI Yeast Anticancer Drug Screen. Data for the rad18 strain (AID 177); details: S. cerevisiae rad18 mutant growth inhibition, stronger effect = higher value
# How it was run: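 Screen uses a yeast strain with a defined lesion in DNA damage repair; compound effect is read as loss of growth compared to untreated vehicle cultures.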
# [17] = at 5.0 µM (retest, dose inferred, filed as 0.5)
# [18] = at 50.0 µM (retest, dose inferred, filed as 5.0)
smiles,measurement,setting,value
CC(C)OP(=O)(OC(C)C)C(=NCCO)NNc1ccc([N+](=O)[O-])cc1,growth inhibition,[1]; at 1.2 µM,8%
same,growth inhibition,[1]; at 3.7 µM,3%
same,growth inhibition,[1]; at 11.0 µM,14%
same,growth inhibition,[1]; at 33.0 µM,31%
same,growth inhibition,[1]; at 100.0 µM,79% (active)
same,growth inhibition,[2]; at 1.2 µM,-6%
same,growth inhibition,[2]; at 3.7 µM,1%
same,growth inhibition,[2]; at 11.0 µM,6%
same,growth inhibition,[2]; at 33.0 µM,7%
same,growth inhibition,[2]; at 100.0 µM,29%
same,growth inhibition,[3]; at 1.2 µM,-2%
same,growth inhibition,[3]; at 3.7 µM,34%
same,growth inhibition,[3]; at 11.0 µM,69%
same,growth inhibition,[3]; at 33.0 µM,93% (active)
same,growth inhibition,[3]; at 100.0 µM,94% (active)
same,growth inhibition,[4]; at 1.2 µM,-34%
same,growth inhibition,[4]; at 3.7 µM,-34%
same,growth inhibition,[4]; at 11.0 µM,-32%
same,growth inhibition,[4]; at 33.0 µM,0%
same,growth inhibition,[4]; at 100.0 µM,74% (active)
same,growth inhibition,[5]; at 1.2 µM,-5%
same,growth inhibition,[5]; at 3.7 µM,-3%
same,growth inhibition,[5]; [17],8%
same,growth inhibition,[5]; at 11.0 µM,24%
same,growth inhibition,[5]; at 33.0 µM,59%
same,growth inhibition,[5]; [18],64%
same,growth inhibition,[5]; at 50.0 µM,86% (active)
same,growth inhibition,[5]; at 100.0 µM,91% (active)
same,growth inhibition,[6]; at 1.2 µM,-23%
same,growth inhibition,[6]; at 3.7 µM,-16%
same,growth inhibition,[6]; [17],-2%
same,growth inhibition,[6]; at 11.0 µM,-19%
same,growth inhibition,[6]; at 33.0 µM,20%
same,growth inhibition,[6]; [18],33%
same,growth inhibition,[6]; at 50.0 µM,28.1%
same,growth inhibition,[6]; at 100.0 µM,40%
same,growth inhibition,[7]; at 1.2 µM,-10%
same,growth inhibition,[7]; at 3.7 µM,3%
same,growth inhibition,[7]; at 11.0 µM,4%
same,growth inhibition,[7]; at 33.0 µM,3%
same,growth inhibition,[7]; at 100.0 µM,42%
same,growth inhibition,[8]; [17],1%
same,growth inhibition,[8]; [18],23%
same,growth inhibition,[8]; at 50.0 µM,85% (active)
same,growth inhibition,[9]; at 1.2 µM,-17%
same,growth inhibition,[9]; at 3.7 µM,3%
same,growth inhibition,[9]; at 11.0 µM,4%
same,growth inhibition,[9]; at 33.0 µM,44%
same,growth inhibition,[9]; at 100.0 µM,90% (active)
same,growth inhibition,[10]; [17],25%
same,growth inhibition,[10]; [18],48%
same,growth inhibition,[10]; at 50.0 µM,9.95%
same,growth inhibition,[11]; at 1.2 µM,-15%
same,growth inhibition,[11]; at 3.7 µM,22%
same,growth inhibition,[11]; [17],22%
same,growth inhibition,[11]; at 11.0 µM,49%
same,growth inhibition,[11]; at 33.0 µM,94% (active)
same,growth inhibition,[11]; [18],62%
same,growth inhibition,[11]; at 50.0 µM,56.7%
same,growth inhibition,[11]; at 100.0 µM,95% (active)
same,growth inhibition,[12]; at 1.2 µM,1%
same,growth inhibition,[12]; at 3.7 µM,-3%
same,growth inhibition,[12]; at 11.0 µM,8%
same,growth inhibition,[12]; at 33.0 µM,26%
same,growth inhibition,[12]; at 100.0 µM,50%
same,growth inhibition,[13]; at 1.2 µM,-18%
same,growth inhibition,[13]; at 3.7 µM,-22%
same,growth inhibition,[13]; at 11.0 µM,3%
same,growth inhibition,[13]; at 33.0 µM,46%
same,growth inhibition,[13]; at 100.0 µM,87% (active)
same,growth inhibition,[14]; at 1.2 µM,24%
same,growth inhibition,[14]; at 3.7 µM,39%
same,growth inhibition,[14]; at 11.0 µM,71% (active)
same,growth inhibition,[14]; at 33.0 µM,95% (active)
same,growth inhibition,[14]; at 100.0 µM,95% (active)
same,growth inhibition,[15]; [17],48%
same,growth inhibition,[15]; [18],96% (active)
same,growth inhibition,[15]; at 50.0 µM,72.9% (active)
same,growth inhibition,[16]; at 1.2 µM,20%
same,growth inhibition,[16]; at 3.7 µM,0%
same,growth inhibition,[16]; at 11.0 µM,13%
same,growth inhibition,[16]; at 33.0 µM,54%
same,growth inhibition,[16]; at 100.0 µM,91% (active)
